Potency and affinity values are given separately. Records with an inconclusive call do not appear. Calls of active or inactive are those of the source.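 How the source made its calls: active means compound whose fitted half-inhibition dose sits at or below twice its top tested dose in every test run; inconclusive means test runs disagree, or every run is unclear; inactive means inactive in every test run.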
target: Leucyl-cystinyl aminopeptidase (Mus musculus) (UniProt Q8C129); test: mouse IRAP aminopeptidase activity inhibition – biochemical, dry powder samples, set 3, selectivity assay for ERAP1 modulator project, dose response (AID 1117288); conditions: purified IRAP enzyme, Leu-AMC fluorescence, 1 h; series mostly up to 50 µM
Sequence (Q8C129 whole entry, looked up): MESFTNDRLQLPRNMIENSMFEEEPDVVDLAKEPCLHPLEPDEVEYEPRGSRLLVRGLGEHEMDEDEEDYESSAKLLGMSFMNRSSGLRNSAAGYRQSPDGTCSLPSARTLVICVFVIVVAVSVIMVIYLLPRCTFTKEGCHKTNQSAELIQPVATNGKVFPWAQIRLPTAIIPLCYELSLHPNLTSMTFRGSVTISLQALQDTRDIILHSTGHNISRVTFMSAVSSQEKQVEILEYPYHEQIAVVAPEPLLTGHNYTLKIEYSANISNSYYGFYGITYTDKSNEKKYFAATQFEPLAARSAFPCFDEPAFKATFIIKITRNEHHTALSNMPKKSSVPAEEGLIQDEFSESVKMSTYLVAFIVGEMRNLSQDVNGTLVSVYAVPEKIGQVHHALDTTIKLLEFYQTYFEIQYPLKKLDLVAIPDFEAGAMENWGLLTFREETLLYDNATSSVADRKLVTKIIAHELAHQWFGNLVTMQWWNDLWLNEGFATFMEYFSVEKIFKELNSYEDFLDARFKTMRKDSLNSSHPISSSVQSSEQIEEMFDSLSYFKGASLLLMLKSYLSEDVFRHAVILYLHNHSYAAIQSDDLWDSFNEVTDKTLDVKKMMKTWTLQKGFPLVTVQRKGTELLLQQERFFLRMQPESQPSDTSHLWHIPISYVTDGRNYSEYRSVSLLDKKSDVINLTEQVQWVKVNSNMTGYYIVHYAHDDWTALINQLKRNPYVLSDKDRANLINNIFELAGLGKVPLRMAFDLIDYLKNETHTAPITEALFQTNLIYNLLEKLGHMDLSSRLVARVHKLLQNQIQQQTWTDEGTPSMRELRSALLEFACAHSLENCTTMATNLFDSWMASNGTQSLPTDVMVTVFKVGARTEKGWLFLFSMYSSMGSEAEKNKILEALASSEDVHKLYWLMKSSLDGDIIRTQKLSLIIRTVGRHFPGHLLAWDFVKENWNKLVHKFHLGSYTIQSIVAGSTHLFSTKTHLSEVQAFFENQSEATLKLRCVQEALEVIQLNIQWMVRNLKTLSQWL

outcome, inactive:
COC(=O)c1ccc(OC)c(S(=O)(=O)Nc2cc(C(F)(F)F)ccc2N2CCCCC2)c1
COc1ccc(C(=O)O)cc1S(=O)(=O)Nc1cc(C(F)(F)F)ccc1N1CCOCC1
COc1ccc(C(=O)O)cc1S(=O)(=O)Nc1cc(C(F)(F)F)ccc1N1CCN(C)CC1
Cc1ccc(S(=O)(=O)Nc2cc(C(F)(F)F)ccc2N2CCCCC2)cc1C(=O)O
COc1ccc(C(=O)O)cc1S(=O)(=O)Nc1cc(C(F)(F)F)ccc1N(C)C
COc1ccc(C(=O)O)cc1S(=O)(=O)N(C)c1cc(C(F)(F)F)ccc1N1CCCCC1
COc1ccc(C(=O)O)cc1S(=O)(=O)Nc1ccccc1N1CCCCC1
O=C(O)c1cccc(S(=O)(=O)Nc2cc(C(F)(F)F)ccc2N2CCCCC2)c1
COc1ccc(C(=O)O)cc1S(=O)(=O)Nc1cc(C)ccc1N1CCCCC1
O=C(O)c1ccc(Br)c(S(=O)(=O)Nc2cc(C(F)(F)F)ccc2N2CCCCC2)c1
O=C(O)c1cc(F)cc(S(=O)(=O)Nc2cc(C(F)(F)F)ccc2N2CCCCC2)c1
COc1ccc(C(=O)O)cc1S(=O)(=O)Nc1cc(C(F)(F)F)ccc1N1CCCCC1
O=C(O)c1ccc(Cl)c(S(=O)(=O)Nc2cc(C(F)(F)F)ccc2N2CCCCC2)c1
COc1ccc(C(=O)O)cc1S(=O)(=O)Nc1ccc(N2CCCCC2)cc1C(F)(F)F
Cc1ccc(C(=O)O)cc1S(=O)(=O)Nc1cc(C(F)(F)F)ccc1N1CCCCC1
COc1ccc(C(=O)O)cc1S(=O)(=O)N1CCN(c2ccc(C(F)(F)F)cc2N)CC1
COc1ccc(C(=O)O)cc1S(=O)(=O)Nc1cccc(N2CCCCC2)c1C(F)(F)F
COc1ccc(C(=O)O)cc1S(=O)(=O)Nc1cc(F)ccc1N1CCCCC1

Source: PubChem BioAssay AID1117288 (Broad Institute, 2014)
